# Screening data from PubChem BioAssay.
# Shiga toxin inh – Shiga toxin inhibition; inhibition, % at 38.7 µM; Vero cells, Shiga toxin protein synthesis inhibition reporter; hit rate 9.2% among 290,000; AID 2315; in the data active = inhibition mostly above about 28%, no sharp cut-off; inactive = mostly below about 43%
# MARV entry inh – blocks Marburg virus binding to or entry into cells; Marburg virus pseudotyped entry inhibition, cell reporter; Potency, µM (titrated, usually from 37.8 µM), usual class: inhibitors; hit rate 1.8% among 300,000; AID 540276; calls by dose curve; tested in HEK293 cells
# AMA1 RON2 block – AMA1-RON2 (P. falciparum) interaction inhibition. AlphaScreen AMA1-biotinylated RON2 peptide binding. Potency, µM (doses to about 58.2 µM), most hits filed as inhibitors. hit rate 0.2% among 360,000; active = well fitted inhibition curve with a large enough effect; inconclusive = small, poorly fitted or top-dose-only effect; inactive = no such curve, though single readings can be large or run the other way; note: nearly all actives have a fitted effect of over 45% in size
#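 AMA1 (3D7) with his tag at 25 nM final met compounds first, then biotinylated RON2 peptide at 25 nM; detection used donor plus acceptor beads, 10 µg/mL apiece, read by AlphaScreen after 30 min at room temperature.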
# Cycloheximide cs – counter-screen hit for Shiga toxin inhibitors, cycloheximide. cell reporter, cycloheximide protein synthesis inhibition counterscreen. max response, %. hit rate 12% among 300,000. AID 2314; in the data active = max response mostly above about 13%, no sharp cut-off; inactive = mostly below about 14%; note: read at 38.3 µM for the half of the compounds with a filed dose
# LASV entry inh – blocks Lassa virus binding to or entry into cells | Lassa virus pseudotype entry inhibition, cell reporter | Potency, µM (series often up to 37.9 µM), hits mostly inhibitors | hit rate 1.2% among 300,000 | AID 540256; calls by dose curve; tested in HEK293 cells; note: nearly all actives have a fitted effect of over 50% in size
# Numbers stand for hits; n = inactive; u = inconclusive; x = no result shown; + = active, no number; [ ] = dose if it differs, or a comment. The entries come from a sample that favours hits as a whole.
SMILES,Shiga toxin inh,MARV entry inh,AMA1 RON2 block,Cycloheximide cs,LASV entry inh
Cc1c(NC(=O)c2ccccc2N)cccc1C(=O)O,46,n,n,25,n
CCCN1CCc2cc(O)cc3c2C1Cc1ccc(O)c(O)c1-3 (stereo not drawn),x,35.5µM,x,x,x
O=C(CSc1nc2ccc(Nc3nc(N4CCOCC4)nc(N4CCOCC4)n3)cc2s1)Nc1ccccc1Cl,n,u,n,n,u
CCOc1ccc2nc(N=NC3=C(O)CC(C)(C)CC3=O)sc2c1,n,x,n,n,x
O=C(O)C/C(=C\c1cc(Cl)c2c(c1)OCO2)c1nc2ccccc2s1,n,n,n,n,n
Cc1ccc(O)c(N=NC2=C(O)CC(C)(C)CC2=O)c1,56,10µM,n,56,u
Cc1cc(C)c(C(CC(=O)c2cccs2)C(C#N)C#N)c(C)c1 (stereo not drawn),84,u,n,61,n
CC(=O)Oc1ccc(C)cc1-n1nc2ccccc2n1,131,u,n,60,n
C=CCOc1c(Cl)cc(CNc2ccc(N(C)C)cc2)cc1OC,n,u,n,42,u
O=[N+]([O-])c1[nH]cnc1/C=C/c1ccccc1,n,n,n,n,n
C/C(=N\OCc1nc2ccccc2c(=O)n1/N=C/c1cc([N+](=O)[O-])ccc1O)c1ccccc1,45.5,x,n,18.1,x
Cc1ccsc1/C=N\NC(=O)c1ccc2c(c1)OCO2,85,n,n,35,n
Cc1ccc(OCCNC(=O)c2ccc(C)cc2)cc1,79,x,n,46,x
Cc1ccc(-c2nc3ccccc3[nH]2)cc1NC(=O)COc1cccc(C)c1C,x,u,x,x,n
COc1ccc(-c2cc(=O)c3ccccc3o2)cc1,52,x,n,19,x
O=C(OCC(=O)N1CCN(C(=O)c2ccco2)CC1)c1ccccc1OCc1ccc(Cl)cc1,n,u,n,n,u
CC(Cc1ccccn1)NC(=O)c1ccc(OC2CCN(Cc3ccccn3)CC2)cc1 (stereo not drawn),23.8,u,n,38.2,n
COc1cc(CC(=O)N2CCc3ccccc32)cc(OC)c1OC,n,n,n,n,n
O=C(O)c1cc(NC(=O)c2ccc(Cl)c([N+](=O)[O-])c2)cc(C(=O)O)c1,n,n,n,n,n
CCCOc1ccc(/C(O)=C2/C(=O)C(=O)N(CCCn3ccnc3)C2c2cccs2)cc1 (stereo not drawn),n,n,n,15.7,x
CCCc1cc(=O)[nH]c(Nc2cc(C)ccc2OC)n1,x,u,x,x,n
CCC(=O)c1ccc(N2CCN(C(=O)c3ccccc3F)CC2)c(F)c1,n,u,n,n,n
Cc1c(C(=O)Nc2ccc3c(c2)CCC3)cccc1[N+](=O)[O-],125.3,n,n,95.5,u
O=C1CCCC(O)=C1N=Nc1cccc(C(=O)O)c1,n,u,n,17,u
Cc1ccc(OCc2nnc(N)s2)cc1,27,u,n,28,u
SMILES,Shiga toxin inh,MARV entry inh,AMA1 RON2 block,Cycloheximide cs,LASV entry inh
Cn1cnc2cc(NCc3ccccc3Cl)ccc21,105,u,n,39,n
O=C(c1ccccc1)N1CCCCC1,x,x,n,x,x
Cn1nc(-c2ccc(Cl)cc2)nc2c(=O)n(C)c(=O)nc1-2,22,n,x,n,x
CNC(=O)c1ccc(Nc2nnc(-c3ccc(C)c(S(=O)(=O)NC(C)(C)C)c3)c3ccccc23)cc1,x,x,x,x,n
COc1ccc(CNC(=O)C2CC(c3cccc(OC)c3)=NO2)cc1 (stereo not drawn),n,n,n,n,u
COc1ccc(-c2cc(C(=O)N3CCOCC3)no2)cc1OC,128.8,n,u,29.1,n
CCOC(=O)N1CCN(S(=O)(=O)c2ccc(C(=O)N(CCN(C)C)c3nc4ccc(CC)cc4s3)cc2)CC1,n,u,n,23,n
COc1cccc(-c2nnc(SCC(=O)N(C(C)C)C(C)C)o2)c1,56,n,n,n,u
O=C(CC1CCCC1)Nc1cccc(Br)c1,56,u,n,17,n
COc1cc2c(cc1OC)C1O[C@](c3ccsc3)(C2)OC2=C1C(=O)OC1(CCCCC1)C2,n,x,x,n,x
Cc1cccc(NC(=O)CSc2ncc3c(n2)-c2ccccc2N(Cc2ccc(F)cc2)S3(=O)=O)c1C,x,x,x,x,n
Cc1ccc(NC(=S)N2CCN(c3ccccc3F)CC2)c(C)c1,n,n,n,n,n
N=c1n(CCN2CCCCC2)c2ccccc2n1CC(O)COc1ccccc1 (stereo not drawn),n,u,n,n,u
CC1(C(=O)NS(=O)(=O)c2ccc3ccccc3c2)CCN1C(=O)Cc1ccc(-c2ccccc2)cc1 (stereo not drawn),x,x,n,x,x
COc1cccc(/C=N/NC(=O)c2ccccc2NC(=O)c2ccco2)c1OC,n,x,n,n,x
COc1ccc(NC(=O)Cn2c(=O)n(-c3cccc(C)c3)c(=O)c3c2c2cc(C)ccc2n3C)cc1Cl,x,n,x,x,u
O=C(O)c1ccc(Nc2cnc3ccccc3n2)cc1,n,n,n,38,n
CC1(C(=O)NS(=O)(=O)c2ccc(Br)cc2)CCN1C(=O)CCc1cccs1 (stereo not drawn),x,x,n,x,x
CC(=O)[C@@]1(O)CC[C@H]2[C@@H]3C[C@H](C)C4=CC(=O)CC[C@]4(C)[C@H]3CC[C@@]21C,n,n,n,n,u
CC(C)(C)SCCNC(=O)COc1ccc(Cl)cc1,n,n,n,11.0,n
CCn1cc(C(=O)Nc2ccc(Cl)cc2Cl)cn1,x,n,n,x,n
Cc1ccc(N(CC(=O)N2CCN(c3cc(C)ccc3C)CC2)S(=O)(=O)c2c(C)nn(C)c2C)cc1,x,u,x,x,n
CN(C)c1ccc(N=Cc2nc(-c3ccccc3)oc2OC(=O)c2cccc(Br)c2)cc1,+,n,u,40.0,n
CC(=O)c1ccc2ccccc2c1OC(=O)c1ccncc1,x,x,n,x,x
Cc1cc(C)c(NC(=O)C2CCN(C(=O)N3CCOc4ccccc43)CC2)c(C)c1,x,x,x,x,n
SMILES,Shiga toxin inh,MARV entry inh,AMA1 RON2 block,Cycloheximide cs,LASV entry inh
CC1N(C(=O)N2CCOCC2)CCN1S(=O)(=O)c1cccc(C(F)(F)F)c1 (stereo not drawn),n,n,n,n,x
Cc1ccc(NC(=O)CN2C(=O)C(c3ccccc3)=NC2(C)C)cc1C,x,n,x,x,n
Cc1ccc(F)cc1NCC(=O)Nc1ccc(Br)cc1,57.6,u,n,30.6,n
CCOC(=O)N1CCC(N(C(=O)Nc2ccc(CC)cc2)C(C)CC)CC1 (stereo not drawn),n,n,n,14,n
CC1CCN(C2=NC(=O)/C(=C/c3cn(-c4ccccc4)nc3-c3cccc(S(=O)(=O)N(C)C)c3)S2)CC1,n,u,n,n,n
COc1ccc(NC(=O)c2ccc(C)cc2)cc1,x,x,n,37.7,x
O=C(Nc1ccc(Cl)cc1)OCc1cn(-c2ccccc2)nn1,n,n,n,30.2,n
Cc1nc2ccc(S(=O)(=O)NCC(=O)Nc3ccc(F)cc3F)cc2s1,x,n,x,x,u
Cc1nn(C)cc1C(=O)NNC(=S)Nc1ccccc1,n,u,n,17.3,u
COc1cc(NC(=O)CCl)ccc(=O)c1,x,x,n,x,x
COc1ccc(-c2cccc3c2NC(=O)C3=O)cc1OC,x,x,n,x,x
COc1ccc(/C=C/C(=O)c2ccc(Cl)s2)cc1O,n,n,n,24.0,n
CCOC(=O)C1=C(c2ccccc2)NC(N)=NC1c1ccc(OCc2ccc(Cl)cc2)c(OC)c1 (stereo not drawn),29.5,x,n,n,x
O=C(O)/C=C/c1cn(Cc2ccccc2)nc1-c1ccc(Cl)cc1,n,n,n,n,n
CCOc1ccc(CCNC(=O)c2ccc(-c3nc(COc4ccc(C)cc4)c(C)o3)cc2)cc1,x,n,x,x,x
